Results published in PubChem BioAssay.
Activity calls are given as the source filed them.

What was measured:
[1] = compound effects on lung adenocarcinoma cell viability – A549, calcein-AM fluorescence, 48 h, basal, profiling panel (AID 1162); conditions: higher = more signal
[2] = compound effects on differentiated 3T3-L1 adipocyte viability – cell-based, 3T3-L1 adipocytes, calcein-AM fluorescence, 48 h, basal, profiling panel (AID 1163); conditions: 3T3-L1 adipocytes viability, higher = more signal
[3] = compound effects on hepatocellular carcinoma cell viability – HepG2, calcein-AM fluorescence, 48 h, basal, profiling panel (AID 1164); conditions: higher = more signal
[4] = compound effects on multiple myeloma cell viability – MM1S, calcein-AM fluorescence, 48 h, basal, profiling panel (AID 1165); conditions: higher = more signal
[5] = calcein-AM signal in unstimulated myeloma cells – cell-based, calcein-AM fluorescence, 48 h, PK04 Diversity Set, profiling panel (AID 1166); conditions: RPMI8226 myeloma viability, higher = more signal;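 also: cells grown under basal conditions without added stimulus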
[6] = JC-1 mitochondrial signal, unstimulated HepG2 cells – cell-based, JC-1 fluorescence, 24 h, 100 nL compound, profiling panel (AID 1167); conditions: HepG2 mitochondrial potential, higher = more signal
[7] = JC-1 mitochondrial signal, unstimulated adipocytes – cell-based, JC-1 fluorescence, 3T3-L1 adipocytes, 24 h, 100 nL compound, profiling panel (AID 1168); conditions: JC-1 mitochondrial fluorescence, higher = more signal, called active from +8 up or from −8 down
[8] = JC-1 mitochondrial signal, unstimulated myeloma cells – cell-based, JC-1 fluorescence, RPMI8226, 24 h, 100 nL compound, profiling panel (AID 1169); conditions: JC-1 mitochondrial potential fluorescence, higher = more signal
[9] = JC-1 mitochondrial signal, unstimulated MM1S myeloma – cell-based, JC-1 fluorescence, 24 h, 100 nL compound, profiling panel (AID 1170); conditions: MM1S mitochondrial potential, higher = more signal
[10] = resazurin metabolic signal in A549 cells – cell-based, resazurin fluorescence, 24 h, PK04 Diversity Set, profiling panel (AID 1171); conditions: A549 viability, higher = more signal, called active from +8 up or from −8 down
Also: test concentration not given here.

CC(c1ccccc1)C(O)C1C=CC2C(=O)N(c3ccccc3)C(=O)C2N1Nc1ccccc1 (stereo not given)
z-score [1]: -0.477 | z-score [2]: 0.618 | z-score [3]: -0.645 | z-score [4]: -0.476 | z-score [5]: -0.823 | z-score [6]: -2.36 | z-score [7]: -0.266 (inactive) | z-score [8]: -0.814 | z-score [9]: -0.547 | z-score [10]: -1.15 (inactive)

O=C1OCC=C[C@H]2OC34C=CCN(CCN5CCOCC5)C(=O)[C@H]3N(CCO)C(=O)[C@@H]4[C@@H]12 (stereo not given in full)
z-score [1]: -0.157 | z-score [2]: 0.196 | z-score [3]: 0.804 | z-score [4]: -0.635 | z-score [5]: -0.253 | z-score [6]: -0.464 | z-score [7]: 0.00617 (inactive) | z-score [8]: -0.299 | z-score [9]: 0.292 | z-score [10]: -0.124 (inactive)

COc1cc2c(cc1OC)CN(C(=O)[C@H]1[C@@H]3C(=O)O[C@@H](c4ccccc4)[C@@H](c4ccccc4)N3[C@@H](c3ccccc3OCCO)[C@]13C(=O)Nc1ccc(C#CCCO)cc13)CC2
z-score [1]: 0.228 | z-score [2]: -0.538 | z-score [3]: -0.368 | z-score [4]: -0.217 | z-score [5]: -0.33 | z-score [6]: -0.641 | z-score [7]: 0.451 (inactive) | z-score [8]: -0.377 | z-score [9]: -0.96 | z-score [10]: 0.426 (inactive)

C=C(CCCC)/C(=C/C[C@@H](OC(C)=O)c1ccccc1OCCO)c1cc(C(=O)OC)ccc1OC
z-score [1]: 1.83 | z-score [2]: 0.109 | z-score [3]: 0.741 | z-score [4]: -2.54 | z-score [5]: -0.354 | z-score [6]: 1.75 | z-score [7]: 0.478 (inactive) | z-score [8]: -0.118 | z-score [9]: 0.234 | z-score [10]: 0.873 (inactive)

COCCCNC(=O)[C@@H]1c2ccccc2C(=O)N(Cc2ccccc2)[C@H]1c1ccc(CO)cc1
z-score [1]: 0.273 | z-score [2]: 0.803 | z-score [3]: 0.601 | z-score [4]: 0.239 | z-score [5]: 0.437 | z-score [6]: 1.1 | z-score [7]: -0.0918 (inactive) | z-score [8]: 0.163 | z-score [9]: 0.282 | z-score [10]: 0.45 (inactive)

COCCCNC(=O)[C@@]1(Cc2ccccc2CN=[N+]=[N-])N=C(c2ccc(OCCCO)cc2)O[C@H]1c1ccccc1CN=[N+]=[N-]
z-score [1]: -0.768 | z-score [2]: 1.56 | z-score [3]: -0.983 | z-score [4]: -2.88 | z-score [5]: -3.94 | z-score [6]: 1.57 | z-score [7]: 2.31 (inactive) | z-score [8]: -1.2 | z-score [9]: -2.64 | z-score [10]: -1.2 (inactive)

CCCCN1CC=CC23O[C@@H]4/C=C\CCCOC(=O)C4[C@H]2C(=O)N(CCCCCO)[C@@H]3C1=O (stereo not given in full)
z-score [1]: -0.234 | z-score [2]: 1.14 | z-score [3]: -0.195 | z-score [4]: 1.46 | z-score [5]: 0.0001 | z-score [6]: -0.327 | z-score [7]: 0.783 (inactive) | z-score [8]: 0.163 | z-score [9]: -0.0801 | z-score [10]: 0.356 (inactive)

CCOC(=O)C1=CC[C@@H](c2ccc(C(F)(F)F)cc2)N(S(=O)(=O)c2ccc(C)cc2)[C@H]1c1ccccc1
z-score [1]: -0.664 | z-score [2]: -1.01 | z-score [3]: 0.0691 | z-score [4]: -2.36 | z-score [5]: -1.95 | z-score [6]: -1.59 | z-score [7]: 0.154 (inactive) | z-score [8]: -1.11 | z-score [9]: -3.18 | z-score [10]: 0.138 (inactive)

COc1ccc([Si](C)(C)[C@H]2[C@H](CC(=O)N3CCC[C@H]3CO)O[C@@]3(C(=O)N(Cc4cccc(N5CCOC5=O)c4)c4ccccc43)[C@@H]2C)cc1
z-score [1]: -0.0923 | z-score [2]: 0.1 | z-score [3]: -0.0734 | z-score [4]: -2.19 | z-score [5]: -3 | z-score [6]: 2.76 | z-score [7]: -0.0541 (inactive) | z-score [8]: -0.952 | z-score [9]: -0.0702 | z-score [10]: 0.299 (inactive)

CC#CC(=O)Oc1ccc(Br)cc1C=CC(=O)OCC
z-score [1]: -2.1 | z-score [2]: -1.04 | z-score [3]: -2.88 | z-score [4]: -3.18 | z-score [5]: -4.08 | z-score [6]: -1.65 | z-score [7]: -0.315 (inactive) | z-score [8]: -0.583 | z-score [9]: -1.84 | z-score [10]: -0.685 (inactive)

COc1ccc([Si](C)(C)[C@@H]2[C@@H](CCO)O[C@]3(C(=O)N(Cc4cccc(N5CCOC5=O)c4)c4ccccc43)[C@H]2C)cc1
z-score [1]: -0.687 | z-score [2]: -0.514 | z-score [3]: -0.769 | z-score [4]: -2.11 | z-score [5]: -4.17 | z-score [6]: 0.183 | z-score [7]: 1.05 (inactive) | z-score [8]: -0.978 | z-score [9]: -1.78 | z-score [10]: -1.76 (inactive)

O=C1[C@H]2C=C(I)[C@H](C[C@@H]2OCCCCO)[C@@]12CO2
z-score [1]: -0.292 | z-score [2]: -0.393 | z-score [3]: -0.66 | z-score [4]: -0.739 | z-score [5]: -0.954 | z-score [6]: -1.71 | z-score [7]: -0.431 (inactive) | z-score [8]: -1.13 | z-score [9]: -0.509 | z-score [10]: 0.109 (inactive)

COC(=O)[C@@]1(Cc2ccccc2)[C@H]2c3cc(C(=O)N4CCCC4)n(Cc4c(CO)[nH]cc(C)c4=O)c3C[C@H]2CN1C(=O)c1ccccc1
z-score [1]: -1.45 | z-score [2]: -0.412 | z-score [3]: -0.844 | z-score [4]: -0.662 | z-score [5]: -2.04 | z-score [6]: -0.401 | z-score [7]: -0.276 (inactive) | z-score [8]: -0.797 | z-score [9]: -0.444 | z-score [10]: 0.739 (inactive)

Cc1ccc(C2C3C(=O)CC4C(=O)N(c5ccccc5)C(=O)C4C3CN2S(=O)(=O)c2ccc(C)cc2)cc1 (stereo not given)
z-score [1]: -0.105 | z-score [2]: -0.172 | z-score [3]: 0.261 | z-score [4]: 0.948 | z-score [5]: 0.563 | z-score [6]: 0.371 | z-score [7]: 0.134 (inactive) | z-score [8]: 0.515 | z-score [9]: -0.878 | z-score [10]: -0.821 (inactive)

C=CCNC(=O)[C@@H]1[C@H]2C(=O)O[C@H](c3ccccc3)[C@H](c3ccccc3)N2[C@H](c2ccc(OCCO)cc2)[C@@]12C(=O)N(C(=O)OCCOC)c1ccc(C#CCNC(N)=O)cc12
z-score [1]: -0.0901 | z-score [2]: 0.488 | z-score [3]: 0.219 | z-score [4]: 0.911 | z-score [5]: -1.6 | z-score [6]: -0.734 | z-score [7]: 0.648 (inactive) | z-score [8]: -0.888 | z-score [9]: 0.679 | z-score [10]: -0.271 (inactive)

CC(CO)N1C(=O)[C@@H]2C3C(=O)OCCC/C=C\[C@H]3OC23C=CCN(CCN2CCOCC2)C(=O)[C@@H]13 (stereo not given in full)
z-score [1]: -0.31 | z-score [2]: -0.414 | z-score [3]: 0.755 | z-score [4]: 1.92 | z-score [5]: 0.435 | z-score [6]: 0.559 | z-score [7]: -0.109 (inactive) | z-score [8]: 0.357 | z-score [9]: -1.07 | z-score [10]: -0.7 (inactive)

C=CCC(OC(C)=O)[C@@H]1[C@@H](N(Cc2ccc(-c3cccc(C(F)(F)F)c3)o2)C(=O)c2cccc3ccccc23)c2cc(OCCCO)ccc2N1C(=O)Cc1ccc2ccccc2c1 (stereo not given in full)
z-score [1]: -0.285 | z-score [2]: 0.784 | z-score [3]: -0.0575 | z-score [4]: -0.564 | z-score [5]: -2.04 | z-score [6]: 1.1 | z-score [7]: -0.62 (inactive) | z-score [8]: -0.0209 | z-score [9]: -0.0374 | z-score [10]: -0.0845 (inactive)

CC(=O)NCCCC[C@@H]1NC(=O)[C@H]2C[C@@H](C(=O)O)[C@@H](c3ccc(O)cc3)N2C1=O
z-score [1]: -0.199 | z-score [2]: 0.766 | z-score [3]: -0.14 | z-score [4]: -2.18 | z-score [5]: -1.3 | z-score [6]: 0.237 | z-score [7]: 0.328 (inactive) | z-score [8]: -0.621 | z-score [9]: -1.55 | z-score [10]: 0.273 (inactive)

CCOC(=O)C1=C[C@@H](C(C)C)N(S(=O)(=O)c2ccc(C)cc2)[C@H]1c1ccccc1F
z-score [1]: -1.2 | z-score [2]: 0.0139 | z-score [3]: -0.972 | z-score [4]: -0.463 | z-score [5]: -1.08 | z-score [6]: 0.175 | z-score [7]: 0.227 (inactive) | z-score [8]: -0.128 | z-score [9]: -0.581 | z-score [10]: 1.76 (inactive)

COCCOC(=O)N1C(=O)[C@@]2(c3cc(C#CC4(O)CCCCCC4)ccc31)[C@H](C(=O)Nc1nc3ccccc3s1)[C@H]1C(=O)O[C@H](c3ccccc3)[C@H](c3ccccc3)N1[C@@H]2c1ccccc1OCCO
z-score [1]: 1.29 | z-score [2]: 1.14 | z-score [3]: -0.333 | z-score [4]: -2.18 | z-score [5]: -3.42 | z-score [6]: -3.05 | z-score [7]: 1.47 (inactive) | z-score [8]: -0.866 | z-score [9]: -0.876 | z-score [10]: -0.511 (inactive)

CC1CC/C=C\[C@H]2OC34C=CCN(c5ccc6ccccc6c5)C(=O)[C@H]3N(CCO)C(=O)[C@@H]4C2C(=O)O1 (stereo not given in full)
z-score [1]: -0.099 | z-score [2]: 0.428 | z-score [3]: -0.303 | z-score [4]: 1.01 | z-score [5]: -0.36 | z-score [6]: -0.438 | z-score [7]: -0.55 (inactive) | z-score [8]: -0.0138 | z-score [9]: 1.19 | z-score [10]: -0.573 (inactive)
